# Laboratory results: the supplement of paper PMC9023506
# Structures can show the parent of a compound that is named as a salt.
# Tested on: Danio rerio larvae (5 dpf)
# Test: habituation to 1-s acoustic pulses, difference vs DMSO (percentage points (treated minus DMSO)); higher = more of the behaviour than the DMSO vehicle control
# Details: 10 µM; exposure time: 3 h pre-incubation + 3 h imaging
# Method: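 5-dpf wild-type zebrafish larvae were imaged in 96-well plates. They were treated with 190 Tocris FDA-approved drugs at 10 µM (1 µl/ml DMSO) for 3 h before and 3 h during imaging at 28.5 °C, 48 larvae per drug. Automated image analysis gave % time moving and optomotor responses. Values are drug group mean minus DMSO vehicle mean (n=844), in percentage points, for 10 behaviours.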
row,Structure (SMILES),habituation to 1-s acoustic pulses
1,COc1ccc(C[C@@H](C)NC[C@H](O)c2ccc(O)c(NC=O)c2)cc1 [Arformoterol tartrate],-3.34
2,CC(=O)Oc1cc2c(s1)CCN(C(C(=O)C1CC1)c1ccccc1F)C2 (stereo not given) [Prasugrel],2.1
3,CCOc1cc(CC(=O)N[C@@H](CC(C)C)c2ccccc2N2CCCCC2)ccc1C(=O)O [Repaglinide],-8.43
4,CN(CCOc1ccc(NS(C)(=O)=O)cc1)CCc1ccc(NS(C)(=O)=O)cc1 [Dofetilide],5.42
5,CN(C)CC/C=C1/c2ccccc2COc2ccc(CC(=O)O)cc21 [Olopatadine hydrochloride],0.997
6,COc1ccc([C@@H]2Sc3ccccc3N(CCN(C)C)C(=O)[C@@H]2OC(C)=O)cc1 [Diltiazem hydrochloride],-0.578
7,Nc1ncn([C@@H]2O[C@H](CO)[C@@H](O)[C@H]2O)c(=O)n1 [5-Azacytidine],0.737
8,CCCCCCCN(CC)CCCC(O)c1ccc(NS(C)(=O)=O)cc1 (stereo not given) [Ibutilide hemifumarate],2.78
9,CCOC(=O)[C@H](CCc1ccccc1)N[C@@H](C)C(=O)N1[C@H](C(=O)O)C[C@@H]2CCC[C@@H]21 [Ramipril],-1.94
10,O=c1n(CCCN2CCN(c3cccc(Cl)c3)CC2)nc2ccccn12 [Trazodone hydrochloride],-10.7
11,COc1cc2nccc(Oc3ccc(NC(=O)C4(C(=O)Nc5ccc(F)cc5)CC4)cc3)c2cc1OC,-4.53
12,CC(C)c1nc(CN(C)C(=O)N[C@H](C(=O)N[C@@H](Cc2ccccc2)C[C@H](O)[C@H](Cc2ccccc2)NC(=O)OCc2cncs2)C(C)C)cs1 [Ritonavir],-0.262
13,CCOc1nc2cccc(C(=O)O)c2n1Cc1ccc(-c2ccccc2-c2nnn[nH]2)cc1 [Candesartan],4.86
14,Clc1ccccc1C(c1ccccc1)(c1ccccc1)n1ccnc1 [Clotrimazole],-1.97
15,CC(=O)Nc1ccc(O)cc1 [Acetaminophen],-1.9
16,COc1ccccc1OCCNCC(O)COc1cccc2[nH]c3ccccc3c12 (stereo not given) [Carvedilol],2.04
17,COc1ccc(-c2ccc3cc(C(=O)O)ccc3c2)cc1C12CC3CC(CC(C3)C1)C2 [Adapalene],2.52
18,Cc1ccc(N(CC2=NCCN2)c2cccc(O)c2)cc1 [Phentolamine Mesylate],5.8
19,CCC(C)(C)C(=O)O[C@H]1C[C@@H](C)C=C2C=C[C@H](C)[C@H](CC[C@@H]3C[C@@H](O)CC(=O)O3)[C@H]21 [Simvastatin],-1.13
20,CC(C)Nc1cccnc1N1CCN(C(=O)c2cc3cc(NS(C)(=O)=O)ccc3[nH]2)CC1 [Delavirdine mesylate],-7.61

row,Structure (SMILES),habituation to 1-s acoustic pulses
1,CCCN(CCC)S(=O)(=O)c1ccc(C(=O)O)cc1 [Probenecid],4.24
2,C[C@H](Cc1cc2c(c(C(N)=O)c1)N(CCCO)CC2)NCCOc1ccccc1OCC(F)(F)F [Silodosin],7.97
3,C[C@@H]1C[C@H]2[C@@H]3CCC4=CC(=O)C=C[C@]4(C)[C@@]3(F)[C@@H](O)C[C@]2(C)[C@@]1(O)C(=O)CO [Dexamethasone],2.44
4,C[C@]12CCC(=O)C=C1CC[C@@H]1[C@@H]2[C@@H](O)C[C@@]2(C)[C@H]1CC[C@]2(O)C(=O)CO [Hydrocortisone],2.73
5,CCCCCCCCc1ccc(CCC(N)(CO)CO)cc1,3.87
6,CCOc1ccccc1OCCN[C@H](C)Cc1ccc(OC)c(S(N)(=O)=O)c1 [Tamsulosin hydrochloride],-0.195
7,Cn1nnc2c(C(N)=O)ncn2c1=O [Temozolomide],4.01
8,OC(c1cc(C(F)(F)F)nc2c(C(F)(F)F)cccc12)C1CCCCN1 (stereo not given) [Mefloquine hydrochloride],0.613
9,CC[C@H]1OC(=O)[C@H](C)[C@@H](O[C@H]2C[C@@](C)(OC)[C@@H](O)[C@H](C)O2)[C@H](C)[C@@H](O[C@@H]2O[C@H](C)C[C@H](N(C)C)[C@H]2O)[C@](C)(O)C[C@@H](C)CN(C)[C@H](C)[C@@H](O)[C@]1(C)O [Azithromycin],4.52
10,CCOC(=O)C1=C(COCCN)NC(C)=C(C(=O)OC)C1c1ccccc1Cl (stereo not given) [Amlodipine besylate],-2.17
11,CC(C)COCC(CN(Cc1ccccc1)c1ccccc1)N1CCCC1 (stereo not given) [Bepridil hydrochloride],-6.51
12,Cc1cc2c(s1)Nc1ccccc1N=C2N1CCN(C)CC1 [Olanzapine],0.145
13,C#CCN[C@@H]1CCc2ccccc21 [Rasagiline mesylate],2.65
14,Nc1ncn([C@H]2C[C@H](O)[C@@H](CO)O2)c(=O)n1 [Decitabine],5.67
15,NS(=O)(=O)Cc1noc2ccccc12 [Zonisamide],-0.0674
16,C[C@]12CC[C@@H]3c4ccc(O)cc4C[C@@H](CCCCCCCCC[S+]([O-])CCCC(F)(F)C(F)(F)F)[C@H]3[C@@H]1CC[C@@H]2O (stereo not given in full),-2.82
17,C[C@@H](O[C@H]1OCCN(Cc2n[nH]c(=O)[nH]2)[C@H]1c1ccc(F)cc1)c1cc(C(F)(F)F)cc(C(F)(F)F)c1 [Aprepitant],0.23
18,CNCc1ccc(-c2[nH]c3cc(F)cc4c3c2CCNC4=O)cc1 [Rucaparib camsylate],4.21
19,Cc1cn([C@H]2C=C[C@@H](CO)O2)c(=O)[nH]c1=O [Stavudine],-0.918
20,Cc1nnc(C(C)C)n1C1C[C@H]2CC[C@@H](C1)N2CC[C@H](NC(=O)C1CCC(F)(F)CC1)c1ccccc1 (stereo in doubt) [Maraviroc],2.48
